Source: PubChem
Shown are actives, neighbours in structure and some others; about 0.9% of the full set was active somewhere.
A1 inh: inducers of caspase activity in MEF A1-2A-BIM cells, primary screen, A1 inhibitor project, cell-based, CaspaseGlo luminescence; caspase activation, % (no concentration beside the values); 21,000 compounds, 0.51% hits; caspase-Glo luminescence, 3 h; percent of clofoctol signal, DMSO as zero;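 active = most replicate scores above 10, or exactly half above 10 with mean activity above 10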;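 also: effector caspase 3 and 7 activity cleaving a DEVD luciferin substrate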
BJeLR viability: BJeLR cell viability loss, primary screen, luminescence, CellTiterGlo ATP. BJeLR fibroblasts viability, 48 h; HRASV12, hTERT and SV40 LT/ST transformed. viability loss activity score, % (no concentration beside the values). 30,000 compounds, 0.64% hits. AID 2275, 2010; in the data active = viability loss activity score above about 50%;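 also: higher score means fewer live cells and less ATP luminescence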
Numbers stand for hits; . = inactive; / = no result shown.

SMILES | A1 inh | BJeLR viability
CN(C(=O)CSc1c2c(nc3cc(Cl)ccc13)CCCC2)c1ccc(F)cc1 | / | .
Oc1c(C(c2ccncc2)N2CCCC2)ccc2cccnc12 (stereo not given) | . | .
CCOC(=O)c1cnc(N2CCOCC2)nc1N | . | .
CCOC(=O)Cn1c(=O)oc2cc(S(=O)(=O)N(C)CCC#N)ccc21 | / | .
C=C(C)C(=O)O[C@H]1[C@H]2C(=C)C(=O)O[C@@H]2C[C@@H](C)/C=C/C(=O)[C@](C)(O)[C@@H]1OC(C)=O | . | 59
CC(=O)OC[C@]12[C@H](OC(C)=O)[C@H](OC(C)=O)[C@@H]3[C@@H](OC(C)=O)[C@@]14O[C@@]3(C)COC(=O)c1ncccc1CC[C@H](C)C(=O)O[C@@H]([C@H](O)[C@@H]2OC(=O)c1ccccc1)[C@]4(C)O | . | 51
Cc1ccc2nc(S/C=C/C(=O)c3ccccc3)[nH]c2c1 | . | 72
CCOC(=O)c1cnc(S/C=C/C(=O)c2ccc(C)cc2)nc1N | . | 90
Nc1ncnc2c1c(I)cn2C1OC(CO)C(O)C1O (stereo not given) | 26 | 63
Cc1nc(Oc2ccc3c(C)cc(=O)oc3c2)c2c3c(sc2n1)CCC3 | . | .
O=C(CCCCCN1C(=O)c2cccc3cccc(c23)C1=O)NO | . | 114
CC(CCc1ccccc1)NC(=O)CSc1cc(=O)n(C)c2ccccc12 (stereo not given) | / | .
COc1cc2ncnc(Nc3cccc(O)c3)c2cc1OC | 12 | .
CNC(=O)c1cccc(NC(=S)NC)c1 | . | .
COC(=O)CC(O)(CCCC(C)(C)O)C(=O)O[C@@H]1C(OC)=C[C@]23CCCN2CCc2cc4c(cc2[C@@H]13)OCO4 (stereo not given in full) | 10 | /
Cc1nc(Oc2ccc(NC(=O)c3ccccc3)cc2)c2c3c(sc2n1)CCC3 | 29 | .
Cc1c(Cc2ccccc2)c(Cl)n2c(nc3ccccc32)c1C#N | . | 64
CC(C)C[C@@H](/C=C/S(C)(=O)=O)NC(=O)[C@H](CC(C)C)NC(=O)[C@H](CC(C)C)NC(=O)OCc1ccccc1 | . | 116
COc1cc(C2Nc3ccccc3S2)cc(OC)c1OC (stereo not given) | . | .
O=C(CSc1nc2ccccc2o1)OCc1ccccc1 | . | .
Cc1ccsc1CNC(=O)Nc1ccc(C(F)(F)F)cc1 | / | .
O=C(NCc1ccccc1Cl)c1ccc2c(Cl)c3c(nc2c1)CCCC3 | / | .
Cc1ccc(-c2csc(=Nc3ccccc3)n2CCCN(C)C)cc1 | / | .
CCC(C)(C)C1CCc2oc3ccc(NS(=O)(=O)c4cccs4)cc3c2C1 (stereo not given) | . | .
Cc1ccc(C)c2[nH]c(=O)c(CCNC(=O)C(C)(C)Oc3ccc(Cl)cc3)cc12 | / | .
SMILES | A1 inh | BJeLR viability
Cc1noc(C(=O)N2CCCc3ccccc32)c1Cl | / | .
O=S(=O)(c1cccs1)n1ccnc1 | / | .
COc1ccc(-c2nc(CSCC(=O)N(C)Cc3ccccc3)c(C)o2)cc1OC | / | .
COc1ccc(NC(=O)C2CCCCC2)cc1OC1CCCC1 | / | .
COc1ccc(C(c2ccc3cccnc3c2O)N2CCOCC2)cc1 (stereo not given) | 43 | .
CSc1ccccc1NC(=O)CSc1nc2ccc(C)cc2[nH]1 | . | .
Cc1cc(C)nc(NC(N)=NCc2ccccc2Cl)n1 | . | 77
CCc1ccccc1NC(=O)CCN1C(=O)c2ccccc2C1=O | . | .
CCSCC1COC(c2cccn2Cc2ccc(F)cc2)=N1 (stereo not given) | / | .
Nc1nnc(CSc2cccc3cccnc23)o1 | / | .
COC(=O)c1ccc(Nc2cc(C)nc3ccccc23)cc1 | . | 62
Cc1cc(C)nc(NC(=NCc2ccc(Cl)cc2)NC(=O)C(C)N2C(=O)c3ccccc3C2=O)n1 (stereo not given) | . | .
CCc1c(C)c(C#N)c2nc3ccccc3n2c1N1CCN(CCO)CC1 | / | .
CC(c1ccccc1)N(Cc1ccccc1)C(=S)Nc1ccccc1 (stereo not given) | / | .
COc1cc2c(cc1OC)C(COc1ccc(F)cc1)N(C(=S)Nc1cccc(C)c1C)CC2 (stereo not given) | / | .
C=C1C(=O)O[C@H]2C1C[C@@H](OC(C)=O)[C@@]1(C)[C@@H](OC(C)=O)C[C@@H](OC(C)=O)C(=C)[C@H]21 (stereo not given in full) | . | .
CC(C)C[C@@H](NC(=O)OCC1c2ccccc2-c2ccccc21)C(=O)O | . | .
CN1C(=O)[C@@]2(Cc3ccccc3)SSS[C@]1(CO)C(=O)N2C | 31 | 87
Cc1ccc(NC(=O)CSc2nc3c(sc4ccccc43)c(=O)n2CC2CCCO2)cc1C (stereo not given) | 33 | .
